D1 antag: antagonists of human D1 dopamine receptor; P21728; HEK293 TREx D1 cells, calcium flux, dopamine EC80; stronger effect = lower value; activity change, negative = inhibition, % at 10 µM; actives 3.2% (n = 360,000); in the data active means activity change below about -30%; further: on the % scale 0 is the no-effect control and ±100 the full control effect
Target sequence (P21728 whole entry, looked up): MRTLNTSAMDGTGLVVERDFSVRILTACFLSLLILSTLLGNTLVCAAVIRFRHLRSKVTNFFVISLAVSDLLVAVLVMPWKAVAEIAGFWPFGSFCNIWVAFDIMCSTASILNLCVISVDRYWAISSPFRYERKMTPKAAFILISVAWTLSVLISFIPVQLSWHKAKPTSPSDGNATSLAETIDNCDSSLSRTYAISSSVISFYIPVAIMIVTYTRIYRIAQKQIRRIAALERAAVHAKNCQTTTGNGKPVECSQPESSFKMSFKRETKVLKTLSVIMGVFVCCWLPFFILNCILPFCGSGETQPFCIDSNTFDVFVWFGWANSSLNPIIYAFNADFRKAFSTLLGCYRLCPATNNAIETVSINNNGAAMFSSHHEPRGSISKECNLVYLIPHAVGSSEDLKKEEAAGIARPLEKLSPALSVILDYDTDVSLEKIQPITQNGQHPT
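Compound effects on dopamine-evoked calcium signalling were measured in tetracycline-induced HEK293 Trex D1 cells. Dopamine at EC80 followed a 180 s compound pre-read, and fluorescence was tracked kinetically for 180 s more.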
TRHR PAM: TRH receptor (human) allosteric enhancement | P34981 | TRHR cells, fluo-8 calcium fluorescence, EC20 TRH enhancement | enhancement, % at 2 µM | actives 0.66% (n = 360,000) | AID 493056; in the data active means enhancement above about 30%; further: 0% is about no effect
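Enhancer read-out: after compound pinning and an initial kinetic agonist-mode read, an EC20 of TRH (10 nM final) was injected and fluo-8 calcium signal (Ex 480/Em 530) followed at 1 s/cycle for 100 cycles in TRHR-expressing cells.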
D1 agonist: human D1 receptor agonism; P21728; HEK293 T-REx D1 cells, calcium flux, agonist mode; activation, % at 2 µM; actives 1% (n = 360,000); AID 504660; further: 0% is about no effect
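Inducible HEK293 T-REx D1 cells, force-coupled to calcium signalling, were plated at 4000 cells/well with tetracycline and held overnight at 30 C. After no-wash calcium dye loading, compound-evoked calcium rise over 180 s flagged agonists.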
D1 potentiator: potentiators of human D1 dopamine receptor. HEK293 TREx D1 cells, calcium flux, dopamine EC20 potentiation. potentiation, % at 10 µM. actives 0.036% (n = 360,000). AID 504651; in the data active means potentiation above about 30%; further: 0% is about no effect
LDHA inh: inhibitors of human lactate dehydrogenase A | P00338 | purified LDHA, NADH/diaphorase-resazurin fluorescence; stronger effect = lower value | activity change, % (values are at about 110 or 230 µM) | actives 0.15% (n = 480,000); in the data active means activity change below about -30%;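 further: plate controls were DMSO wells for no effect and wells without enzyme for full effect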
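Enzyme activity of human lactate dehydrogenase 5 (2 nM; 0.06 mM NADH, 0.2 mM pyruvate, 5 min, RT) is measured via a resazurin/diaphorase fluorescence readout of residual NADH.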
TRHR agonist: TRH receptor (human) agonism. P34981. TRHR cells, calcium flux fluo-8, FDSS agonist mode. activation, % at 2 µM. actives 0.18% (n = 360,000). AID 493084; further: 0% is about no effect
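Steps: seed TRHR cells overnight; add fluo-8 no-wash Ca dye, RT 30 min–1.5 h; record 10 s baseline; pin-transfer compounds; monitor fluorescence 1 cycle/s for the agonist window. Calcium increases flag candidate agonists.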
An asterisk follows results filed as active; nt = no result shown; ! = not confirmed by another sample. This is a sample that favours compounds with a hit; in the whole collection about 3.6% have one here. Unless noted, no stated cut-off is given here; in the data, active means activation above about 30%; inactive means the rest.

SMILES | D1 antag | TRHR PAM | D1 agonist | D1 potentiator | LDHA inh | TRHR agonist
COc1ccc(/C=C2\N=C(C)N(c3ccc4ccccc4c3)C2=O)cc1OC | -43* | -9 | 8 | -7 | -1 | 3
Cc1ccc(OCc2ccc(C(=O)Nc3cccc(C)c3)cc2)cc1 | nt | nt | nt | nt | -2 | nt
Nc1n[nH]c(N)c1N=Nc1ccccc1F | -35* | 2 | 0 | 1 | -1 | 0
CCc1ccc(NC(=O)c2sc3nc(C)cc(C)c3c2NC(=O)c2ccccc2OC)cc1 | 0 | 40* | 0 | -2 | 1 | 0
Nc1nc(COc2ccc(F)cc2Cl)nc(N2CCCCC2)n1 | -31* | -4 | 1 | -5 | 1 | -1
COc1ccc2cc(/C=C(\NC(=O)c3ccccc3)C(=O)N(C)C)c(Cl)nc2c1 | nt | nt | nt | nt | 0 | nt
CC(=O)N1CCN(C(C(=O)O)c2c[nH]c3ccc(C)cc23)CC1 (stereo unspecified) | nt | nt | nt | nt | -2 | nt
Cn1nc(C(=O)OCC(=O)NCC2CCCO2)c2ccccc2c1=O (stereo unspecified) | nt | nt | nt | nt | 4 | nt
O=C(O)c1ccccc1C(=O)N1CCN(c2cccc(Cl)c2)CC1 | -44* | -1 | 5 | -24 | 1 | 1
CC(C)N1CC2=C(OC(N)=C(C#N)C2c2cccnc2)/C(=C/c2cccnc2)C1 (stereo unspecified) | -6 | 34* | 4 | -5 | 3 | 0
Cc1cc(F)ccc1S(=O)(=O)N1CCCOC1CNC(=O)C(=O)NCCc1ccccc1 (stereo unspecified) | -34* | -6 | 3 | -5 | 2 | 0
O=C(NC1CCCC1)c1cc(-c2ccccc2Cl)nc2ccccc12 | nt | nt | nt | nt | 15 | nt
Cc1ccc2nc(C)cc(C(=O)OC(C)C(=O)NCC(C)C)c2c1 (stereo unspecified) | nt | nt | nt | nt | -30* | nt
CCc1cccc(NC(=O)Cn2cc(C=O)c3ccccc32)c1 | -30* | -4 | 14 | -4 | -2 | 1
CSc1nc2n(n1)C(c1ccccc1Cl)C1=C(CCCC1=O)N2 (stereo unspecified) | nt | nt | nt | nt | 3 | nt
COC(=O)Cn1c2ccccc2c2nc3ccccc3nc21 | -37* | -2 | 4 | -2 | 0 | -1
Cc1cc(C)c2c(=O)cc(C(=O)N(Cc3ccc(C(C)C)cc3)C3CCS(=O)(=O)C3)oc2c1 (stereo unspecified) | nt | nt | nt | nt | 1 | nt
N#C/C(=C/c1cc(Br)cc(Br)c1O)c1nc2ccccc2[nH]1 | nt | nt | nt | nt | 24 | nt
COc1ccc(Oc2c(C)oc3cc(OCC(=O)N(C)Cc4ccccc4)ccc3c2=O)cc1 | nt | nt | nt | nt | 1 | nt
O=C(Cn1nc(C(=O)O)c2ccccc2c1=O)Nc1ccc(Cl)cc1 | nt | nt | nt | nt | 3 | nt
Cc1cccc(CSc2cn(CC(=O)N3CCOCC3)c3ccccc23)c1 | -33*! | 0 | 2 | 1 | -2 | 0
CCOCc1cc(CN2CCN(c3ccccc3OC)CC2)c(O)c2ncccc12 | 3 | 5 | 4 | 1 | 10 | -2
CC1=C(C(=O)Nc2ccc(Cl)cc2)C(CC(C)C)n2nc(SCc3ccccc3C)nc2N1 (stereo unspecified) | -3 | 1 | 2 | -2 | -5 | 1
CC1CCN(CCNC(=O)c2ccc3c(=O)n(Cc4ccc(Cl)cc4)c(=S)[nH]c3c2)CC1 | -51* | -4 | 88* | 1 | -2 | 1
Clc1ccc(OCCCn2ccnc2)c(Br)c1 | -5 | -1 | 15 | -2 | -23 | 0
SMILES | D1 antag | TRHR PAM | D1 agonist | D1 potentiator | LDHA inh | TRHR agonist
COc1c(Cl)cc(Cl)cc1C(=O)Nc1ccc(CN2CCOCC2)cc1 | -28 | 0 | 5 | -4 | -4 | -1
O=C(CCSc1ccccc1)Nc1ccc(OCc2ccccc2)cc1 | -30* | -8 | 5 | -10 | -16 | 2
O=Cc1cccc2c1OCCO2 | nt | nt | nt | nt | 6 | nt
OCCn1c(-c2ccc(F)cc2)csc1=Nc1ccccc1 | -31* | 1 | 6 | -8 | -3 | 0
CCC(C)C(NC(=O)c1ccccc1NC(=O)c1ccc(OC)cc1)C(=O)NCCCn1ccnc1 (stereo unspecified) | 5 | 39* | 2 | 0 | -15 | 0
O=C(Nc1c2c(nn1-c1cccc(Cl)c1)CS(=O)C2)c1ccc2c(c1)OCO2 (stereo unspecified) | -36* | -12 | 3 | -3 | -1 | 1
CN(C)C(CNC(=O)c1cc2ccccc2oc1=O)c1ccc(C(C)(C)C)cc1 (stereo unspecified) | nt | nt | nt | nt | -2 | nt
O=C1CC(NNC(=O)c2ccccc2)C(=O)N1 (stereo unspecified) | -40* | -5 | 2 | -5 | 1 | 0
CSCSC1=C(C#N)C(c2ccc(Cl)cc2)C(C(C)=O)=C(C)N1 (stereo unspecified) | -31* | -1 | 5 | -13 | nt | 1
Cc1ccc(-c2cnoc2NC(=O)CSc2nc(-c3ccc(Cl)cc3)cc(=O)[nH]2)cc1 | nt | nt | nt | nt | 12 | nt
CCc1ccccc1NS(=O)(=O)c1ccc(OC)c2ncccc12 | 10 | 10 | 8 | -2 | 1 | 0
CSc1nc(C(C)C)nc(C)c1C(=O)Nc1cccc(Br)c1 | nt | nt | nt | nt | 1 | nt
O=C(Cn1c(-c2ccccc2)cc2ccccc21)N1CCCCC1 | nt | nt | nt | nt | -3 | nt
Cc1ccccc1N=Nc1c(N)n[nH]c1N | -14 | 5 | 1 | 4 | -7 | 1
CC(=O)c1cc2c(cc1NS(=O)(=O)c1ccc(C)cc1)OCCO2 | -37* | 2 | 1 | 6 | -1 | 0
Brc1ccc(-c2csc(NNC3=NCCCCC3)n2)cc1 | 23 | 2 | 0 | 6 | -7 | -1
COC(=O)c1sc(=S)n(-c2cccc(OC)c2)c1N | nt | nt | nt | nt | 5 | nt
COc1ccc(C2CC(c3ccc4ccccc4c3)=NN2C(=O)CN2C(=O)CCC2=O)cc1 (stereo unspecified) | -30* | 3 | 9 | 0 | -13 | 0
CC(=O)c1ccc(N2CCN(C(=O)Nc3ccc(Cl)cc3)CC2)cc1 | -51* | -8 | 14 | -2 | -7 | -1
CCCN(CCC)S(=O)(=O)c1ccc(N2CCCCS2(=O)=O)cc1 | 0 | 6 | 3 | 0 | -7 | 1
Nc1ncc(S(=O)(=O)c2ccc([N+](=O)[O-])cc2)s1 | nt | nt | nt | nt | -7 | nt
Cc1[nH]c2ccccc2c1C(=O)CN1C(=O)NC(C)(c2ccc(Cl)cc2Cl)C1=O (stereo unspecified) | 4 | 4 | 37* | 2 | 2 | 5
O=C(O)/C=C/c1cccc(NS(=O)(=O)/C=C/c2ccccc2)c1 | nt | nt | nt | nt | -23 | nt
O=P(O)(CCc1ccccn1)CN1CCCCC1 | -32* | -9 | 1 | -4 | -8 | 0
COc1ccccc1-c1noc2ncnc(Nc3cccc(C)c3C)c12 | -32* | -6 | 2 | -6 | -4 | -1
Cc1cc(=O)n2c(n1)NC(Nc1ccc(F)cc1)=NC2c1cccs1 (stereo unspecified) | nt | nt | nt | nt | -37* | nt
CSCCC(NC(=O)Cc1cccc(C(F)(F)F)c1)c1nc2ccccc2s1 (stereo unspecified) | nt | nt | nt | nt | 5 | nt

From PubChem
